# Rows were chosen to be rich in hits. Some 3.2% of all compounds tested hit in one or more screens of this group.
# LMNA splice mod: qHTS Assay for Modulators of Lamin A Splicing; HeLa LMNA splicing GFP/RFP minigene ratio, 48 h; Potency, µM (titrated, usually from 46.1 µM), hits mostly inhibitors; hit rate 0.01% among 200,000; AID 1487, 2009; active = well fitted inhibition curve with a large enough effect in the signal ratio, with a control signal flat, not every such curve was filed as active; inconclusive = small, poorly fitted or top-dose-only effect, or effect the other way, or a change in a side signal; the % refers to the signal ratio
#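 S3 HeLa stable clones carrying a lamin A-EGFP splicing minigene plus DsRed2 were seeded at 600 cells/well in Opti-MEM with 2% FBS, pin-dosed and incubated 48 h at 37°C. Acumen cytometry (488 nm) gave the GFP/RFP total-intensity ratio.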
# Tau FP inhib: qHTS for Inhibitors of Tau Fibril Formation, Fluorescence Polarization; Microtubule-associated protein tau (Homo sapiens), P10636; Potency, µM (doses to about 57.7 µM), actives largely listed as inhibitors; K18 P301L tau heparin fibrillization, Alexa594 FP, 6 h; hit rate 0.39% among 280,000; note: nearly all actives have a fitted effect of over 55% in size
# Target sequence (P10636 561-689 P618L limits assumed): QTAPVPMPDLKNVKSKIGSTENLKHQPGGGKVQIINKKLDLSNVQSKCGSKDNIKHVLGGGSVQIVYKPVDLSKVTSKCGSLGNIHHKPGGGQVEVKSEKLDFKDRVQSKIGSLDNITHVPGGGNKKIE
#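 Heparin (20 uM) drove fibril formation of recombinant tau K18 P301L, 15 uM unlabeled with 0.24 uM Alexa 594 label, for 6 hr at 37 C in 100 mM sodium acetate pH 7. Fluorescence polarization (555/632 nm) read 1 hr after 30 uM ThT.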
# KDM4E inh: qHTS Assay for Inhibitors of Human Jumonji Domain Containing 2E (JMJD2E); Lysine-specific demethylase 4E (Homo sapiens), B2RXH2; Potency, µM (series often up to 57.1 µM), most hits filed as inhibitors; hit rate 1.6% among 230,000; AID 2147, 2009; JMJD2E catalytic domain, FDH-coupled NADH fluorescence (FDH is formaldehyde dehydrogenase); note: nearly all actives have a fitted effect of over 50% in size
# Target sequence (B2RXH2 1-337 limits assumed): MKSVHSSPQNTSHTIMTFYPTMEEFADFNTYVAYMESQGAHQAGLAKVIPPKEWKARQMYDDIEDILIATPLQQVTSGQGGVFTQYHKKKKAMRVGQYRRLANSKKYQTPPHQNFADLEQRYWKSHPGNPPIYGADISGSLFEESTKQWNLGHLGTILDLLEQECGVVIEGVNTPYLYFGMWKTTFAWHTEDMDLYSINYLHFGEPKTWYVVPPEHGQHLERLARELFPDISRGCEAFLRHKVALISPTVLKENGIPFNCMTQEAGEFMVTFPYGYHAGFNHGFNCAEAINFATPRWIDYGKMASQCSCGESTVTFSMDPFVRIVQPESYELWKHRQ
# Tau ThT inhib: qHTS for Inhibitors of Tau Fibril Formation, Thioflavin T Binding. recombinant tau K18 P301L, heparin-induced fibrillization, ThT fluorescence. Potency, µM (highest dose often 57.4 µM), usual class: inhibitors. hit rate 2.1% among 270,000. Microtubule-associated protein tau (Homo sapiens), P10636; note: nearly all actives have a fitted effect of over 55% in size
#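 Heparin-induced fibrillization of the P301L-mutant K18 repeat-domain fragment of human tau was followed by ThT binding in quantitative high-throughput format.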
# Tau fluor cs: Counterscreen qHTS for Inhibitors of Tau Fibril Formation, Fluorescence Polarization; tau K18 P301L Alexa594 fluorescence, heparin fibrillization; AID 1463, 2008; Potency, µM (highest dose often 57.7 µM); hit rate 0.93% among 280,000; note: nearly all actives have a fitted effect of over 55% in size
#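 Human tau K18 P301L (15 uM unlabeled, 0.24 uM Alexa 594-labeled) in 100 mM sodium acetate pH 7 with 20 uM heparin, 6 hr at 37 C. ThT 30 uM added, 1 hr ambient; Alexa 594 FP and total fluorescence read at 555/632 nm.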
# CBFb-RUNX1 inh: qHTS Assay for Compounds Blocking the Interaction Between CBF-beta and RUNX1 for the Treatment of Acute Myeloid Leukemia. Runt-related transcription factor 1 (Homo sapiens) + Core-binding factor subunit beta …. AID 1477, 2009. AlphaScreen CBFb-His/RUNX1-biotin binding, biochemical. Potency, µM (doses to about 59.8 µM), usual class: inhibitors. 230,000 tested, under 10 active
#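 Compounds were screened at multiple concentrations against a preformed CBF-beta(His)/RUNX1(biotin) complex (30 nM of each) for 15 min at room temperature, followed by 90 min with nickel and streptavidin beads and AlphaScreen reading.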
# Hits are given with their value; – = inactive; ? = inconclusive; · = no result given; [ ] = dose if it differs, or a comment. Unless noted, calls come from the whole dose curve; as a rule, active = well fitted curve in the direction sought with a large enough effect; inconclusive = small, poorly fitted or top-dose-only effect, or another doubt; inactive = no such curve, though single readings can be large; an effect the other way counts as inactive or inconclusive.
SMILES,LMNA splice mod,Tau FP inhib,KDM4E inh,Tau ThT inhib,Tau fluor cs,CBFb-RUNX1 inh
CCn1c(C)cc(/C=C2/SC(=S)N(CC(=O)O)C2=O)c1C,–,–,–,?,–,–
Oc1ccc2ccccc2c1N=Nc1ccccc1F,·,–,?,16µM,?,?
Cc1cccc2c1c1ccc3c(c1n2C)C(=O)C=CC3=O,?,8.9µM,–,3.5µM,4µM[quencher],–
Cc1c(C)c2c(c(C)c1O)CCC(C)(COc1ccc(Cc3sc(=O)[nH]c3O)cc1)O2 (stereo unspecified),·,?,·,?,?,–
O=c1c(N2CCN(c3cccc(Cl)c3)CC2)csc2ccccc12,?,–,·,10µM,–,·
N[C@@H]1CCN(O)C1=O,·,–,–,–,–,–
Cc1cc(C)c(OCCOCCn2c(-c3ccc(Cl)cc3)nc3ccccc3c2=O)c(C)c1,·,–,·,–,–,·
Nc1nc(Nc2ccc(Cl)cc2)nc(NCc2ccco2)c1[N+](=O)[O-],·,16µM,–,?,?,–
O=c1c2ccccc2nc(COc2ccccc2)n1/N=C/c1c[nH]c2ccccc12,?,?,–,–,?,–
Oc1ccc(/C=N/NC(=S)Nc2cccnc2)c(O)c1O,·,2µM,2.2µM,1.6µM,11µM[quencher],·
O=C(O)c1ccc(NC2=C(N3CCOCC3)C(=O)c3ccccc3C2=O)cc1,–,?,–,18µM,?,–
C[C@@H]1CC2C3CCC4=CC(=O)C=CC4(C)[C@@]3(F)[C@@H](O)CC2(C)[C@@]1(O)C(=O)CO (stereo partly specified),·,–,·,–,–,–
CCOC(=O)c1c(-c2ccccc2)csc1NC(=O)c1nc(S(=O)(=O)CC)ncc1Cl,·,?,·,13µM,?,·
CC(C)(C)C(=O)[C@@H]1[C@@H]2C(=O)N(c3ccc4c(c3)OCCO4)C(=O)[C@@H]2C2c3ccccc3C=CN21 (stereo partly specified),–,?,–,28µM,?,–
Cc1cccc(CSc2nc(N)c(C#N)c(-c3cccs3)c2C#N)c1,–,?,?,–,?,–
COc1cc(/C=N/N=C(/N)c2nonc2N)cc(Br)c1OCc1cccc(C)c1,–,28µM,–,?,?,–
COC1=C(Nc2ccc(O)cc2)C(=O)c2ccccc2C1=O,?,?,10µM,12.6µM,?,?
COc1ccc2nc(Nc3nc4cc5c(cc4s3)OCO5)sc2c1,?,–,?,2.8µM,7.9µM[quencher],–
COC(=O)CN1C(=O)S/C(=C/c2ccc(N3CCCCC3)o2)C1=O,?,?,?,25µM,–,–
Cc1ccc(OCC(=O)NNc2c3ccccc3nc3ccccc23)cc1,?,–,?,13µM,14µM[quencher],–
CCc1ccc(CNC(=O)C(C)n2ccc3cc(S(=O)(=O)N4CCCCCC4)ccc32)cc1 (stereo unspecified),·,–,·,–,–,·
COc1cccc(C2=Nn3c(nnc3-c3cc(OC)ccc3OC)SC2)c1,·,·,·,·,·,–
COc1ccc(OC)c(-c2cc(C3CCN(c4ncccc4[N+](=O)[O-])CC3)[nH]n2)c1,?,–,–,–,–,–
CN1/C(=C/c2cc[n+](C)c3ccccc23)C=Cc2ccccc21,·,?,11µM,7.1µM,–,–
C[n+]1ccc(/C=C/c2ccccc2O)c2ccccc21,–,–,–,?,–,–
SMILES,LMNA splice mod,Tau FP inhib,KDM4E inh,Tau ThT inhib,Tau fluor cs,CBFb-RUNX1 inh
O=C1C2=C(S[C@@H]3O[C@H](CO)[C@@H](O)[C@H](O)[C@H]3O2)C(=O)c2ccccc21,·,?,–,?,–,–
O=C1CCCC2=C1C(c1ccccc1)C1C(=O)c3ccccc3C1=N2 (stereo unspecified),–,–,–,–,–,–
Cc1cccc(NC(=O)Cn2c(=O)n(CCc3c[nH]c4ccccc34)c(=O)c3cccnc32)c1,–,–,–,–,11µM[quencher],–[2.36 µM]
Oc1ccc(/C=N/NC(=S)Nc2cccnc2)c(O)c1,?,?,28µM,?,–,·
CN(C)c1ccc(CNC(=O)c2ccc(NC(=O)N3CCCCc4ccccc43)cc2)cc1,–,–,·,–,–,·
Cc1ccc(-c2cn3c(n2)sc2cc(C(=O)NCCC4=CCCCC4)ccc23)c(C)c1,–,?,·,–,–,·
O=C1Nc2ccccc2/C1=N\N=C\c1ccc(O)c(O)c1,·,–,7.9µM,4.5µM,?,–
CCOc1ccc(/C=C2\SC(=S)N(N3C(=O)C4CC4C3=O)C2=O)cc1 (stereo unspecified),·,–,–,?,–,–
COc1cc(OC)c(C2C=C(c3ccc(C)cc3)Nc3c(C(=O)Nc4ccccc4)cnn32)cc1OC (stereo unspecified),?,–,·,–,17.8µM[quencher],·
CCc1cc(C(=O)N/N=C/c2c(C)[nH]c3ccccc23)cs1,–,–,?,?,?,–
CCCCCC(=O)N/N=C/c1ccc([N+](=O)[O-])o1,–,–,–,?,–,–
Cc1ccccc1Cn1c(=O)n(CCc2ccccc2)c(=O)c2sc3ccccc3c21,·,–,·,–,–,·
O=C(NNc1ccccc1[N+](=O)[O-])Nc1cccc(Cl)c1,·,–,?,?,–,?
Oc1c(C(Nc2ccccn2)c2ccccc2F)ccc2cccnc12 (stereo unspecified),?,–,·,?,–,·
COc1ccc(CN2CCC(C(=O)N(C)CCc3ccc(OC)c(OC)c3)CC2)c(OC)c1,–,–,–,–,–,–
O=C(N/N=C/c1ccccc1O)C1SCCCS1,?,–,28µM,–,–,–
COC(=O)c1c(NC(=O)COC(=O)c2ccccc2O)sc2c1CCCCC2,–,–,?,?,–,–
COC(=O)c1sc(-c2ccccc2)cc1NC(=O)Nc1ccc(F)cc1,·,18µM,·,–,?,·
S=c1[nH]c(-c2ccccc2)cn1/N=C/c1ccncc1,·,–,?,11µM,?,–
Cc1cc(N=Nc2ccc(Cl)cc2)cc(CN2CCCC2)c1O,–,?,–,28µM,?,?
COc1ccc2c(c1)cc(CNc1ccc(OC)c(OC)c1)c(=O)n2CC(=O)Nc1ccc(F)cc1,·,–,·,?,16µM[quencher],·
